PubChem BioAssay (EPA / NIEHS)
Values joined by “and” are separate entries in the source; they are usually repeats but may differ in a detail not shown here. Identical values can stand only once. A structure can be active in one record and inactive in another. Active and inactive are the calls of the source. Rule for the calls: active = hit-call score of the fitted dose curve at least 0.9, where 1 is the maximum; inactive = score below 0.9.

Key:
[1] = read-out: Interleukin-8 (IL8), CXCL8 (gene 3576); assay: BSK_CASM3C_IL8: BioMAP Diversity Plus: CASM3C Assay for Interleukin-8 (IL8) Biomarker Activity (AID 2283042); settings: primary human coronary artery smooth muscle cells; actives raise or lower the signal;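 note: IL-8 protein level quantified by ELISA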
[2] = read-out: Human Leukocyte Antigen - DR isotype (HLADR), HLA-DRA (gene 3122); assay: BSK_CASM3C_HLADR: BioMAP Diversity Plus: CASM3C Assay for Human Leukocyte Antigen - DR isotype (HLADR) Biomarker Activity (AID 2283043); settings: primary human coronary artery smooth muscle cells; actives raise or lower the signal;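 note: cell-surface HLA-DR protein level quantified by ELISA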
[3] = read-out: Macrophage colony-stimulating factor (MCSF), CSF1 (gene 1435); assay: BSK_CASM3C_MCSF: BioMAP Diversity Plus: CASM3C Assay for Macrophage colony-stimulating factor (MCSF) Biomarker Activity (AID 2283044); settings: primary human coronary artery smooth muscle cells; actives raise or lower the signal;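 note: M-CSF protein amount quantified by ELISA after 24 h exposure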
[4] = read-out: Low-density lipoprotein receptor (LDLR), LDLR (gene 3949); assay: BSK_CASM3C_LDLR: BioMAP Diversity Plus: CASM3C Assay for Low-density lipoprotein receptor (LDLR) Biomarker Activity (AID 2283045); settings: primary human coronary artery smooth muscle cells; actives raise or lower the signal;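 note: LDLR protein level on the cell surface quantified by ELISA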
[5] = read-out: Monocyte Chemoattractant Protein-1 (MCP1), CCL2 (gene 6347); assay: BSK_CASM3C_MCP1: BioMAP Diversity Plus: CASM3C Assay for Monocyte Chemoattractant Protein-1 (MCP1) Biomarker Activity (AID 2283046); settings: primary human coronary artery smooth muscle cells; actives raise or lower the signal;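 note: MCP-1 level quantified by ELISA 24 h after dosing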
[6] = BSK_CASM3C_Proliferation: Cell Proliferation Assessment in the BioMAP Diversity Plus: CASM3C Assay (AID 2283047); settings: primary human coronary artery smooth muscle cells;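 note: sulforhodamine B total protein stain as relative cell number at 560 nm; sub-confluent cells exposed 48 h before staining; fitted both ways against DMSO so gain or loss of cell number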
[7] = read-out: Monokine induced gamma interferon (MIG), CXCL9 (gene 4283); assay: BSK_CASM3C_MIG: BioMAP Diversity Plus: CASM3C Assay for Monokine induced gamma interferon (MIG) Biomarker Activity (AID 2283048); settings: primary human coronary artery smooth muscle cells; actives raise or lower the signal;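 note: MIG protein level measured by ELISA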
[8] = read-out: serum amyloid A (SAA), SAA1 (gene 6288); assay: BSK_CASM3C_SAA: BioMAP Diversity Plus: CASM3C Assay for serum amyloid A (SAA) Biomarker Activity (AID 2283049); settings: primary human coronary artery smooth muscle cells; actives raise or lower the signal;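 note: SAA protein level quantified by ELISA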
[9] = BSK_CASM3C_SRB: Viability Assessment in the BioMAP Diversity Plus: CASM3C Assay (AID 2283050); settings: primary human coronary artery smooth muscle cells
[10] = read-out: Thrombomodulin, THBD (gene 7056); assay: BSK_CASM3C_Thrombomodulin: BioMAP Diversity Plus: CASM3C Assay for Thrombomodulin Biomarker Activity (AID 2283051); settings: primary human coronary artery smooth muscle cells; actives raise or lower the signal;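 note: thrombomodulin protein level measured by ELISA 24 h after dosing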
[11] = read-out: Tissue Factor, F3 (gene 2152); assay: BSK_CASM3C_TissueFactor: BioMAP Diversity Plus: CASM3C Assay for Tissue Factor Biomarker Activity (AID 2283052); settings: primary human coronary artery smooth muscle cells; actives raise or lower the signal;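 note: cell surface tissue factor protein level read by ELISA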
[12] = read-out: Interferon-gamma inducible Protein 10 (IP10), CXCL10 (gene 3627); assay: BSK_hDFCGF_IP10: BioMAP Diversity Plus: hDFCGF Assay for Interferon-gamma inducible Protein 10 (IP10) Biomarker Activity (AID 2283053); settings: primary human foreskin fibroblasts; actives raise or lower the signal
In short: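 Primary human foreskin fibroblasts exposed to chemicals for 24 h. IP-10 measured by ELISA; changes fitted bidirectionally against DMSO baseline.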

[13] = read-out: Urokinase-type plasminogen activator receptor (uPAR), PLAUR (gene 5329); assay: BSK_CASM3C_uPAR: BioMAP Diversity Plus: CASM3C Assay for Urokinase-type plasminogen activator receptor (uPAR) Biomarker Activity (AID 2283054); settings: primary human coronary artery smooth muscle cells; actives raise or lower the signal;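 note: cell-surface uPAR protein level quantified by ELISA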
[14] = read-out: Vascular cell adhesion molecule 1 (VCAM1), VCAM1 (gene 7412); assay: BSK_CASM3C_VCAM1: BioMAP Diversity Plus: CASM3C Assay for Vascular cell adhesion molecule 1 (VCAM1) Biomarker Activity (AID 2283055); settings: primary human coronary artery smooth muscle cells; actives raise or lower the signal;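 note: VCAM-1 protein level quantified by ELISA on the cells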
[15] = read-out: Collagen III, COL3A1 (gene 1281); assay: BSK_hDFCGF_CollagenIII: BioMAP Diversity Plus: hDFCGF Assay for Collagen III Biomarker Activity (AID 2283056); settings: primary human foreskin fibroblasts; actives raise or lower the signal
In short: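 hDFCGF primary human dermal fibroblasts; 24 h chemical exposure; collagen III by ELISA; bidirectional curve fit vs DMSO baseline (gain or loss of signal).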

[16] = read-out: Epidermal growth factor receptor (EGFR), EGFR (gene 1956); assay: BSK_hDFCGF_EGFR: BioMAP Diversity Plus: hDFCGF Assay for Epidermal growth factor receptor (EGFR) Biomarker Activity (AID 2283057); settings: primary human foreskin fibroblasts; actives raise or lower the signal
In short: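 Primary human foreskin fibroblasts (hDFCGF system), sampled 24 h after dosing; EGFR quantified by ELISA. Bidirectional fit relative to DMSO baseline; SRB total-protein staining in parallel cultures for cytotoxicity.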

[17] = read-out: Interleukin-8 (IL8), CXCL8 (gene 3576); assay: BSK_hDFCGF_IL8: BioMAP Diversity Plus: hDFCGF Assay for Interleukin-8 (IL8) Biomarker Activity (AID 2283058); settings: primary human foreskin fibroblasts; actives raise or lower the signal
In short: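 ELISA read-out of IL-8 from primary human foreskin fibroblast cultures taken 24 h after dosing; values are bidirectional fits relative to DMSO vehicle.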

[18] = BSK_hDFCGF_Proliferation: Cell Proliferation Assessment in the BioMAP Diversity Plus: hDFCGF Assay (AID 2283059); settings: primary human foreskin fibroblasts;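 note: curves fitted for both rise and fall of signal versus DMSO baseline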
In short: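 Total protein read at 560 nm after 0.1% SRB staining of TCA-fixed human skin fibroblasts, […]. Activity is fitted in both directions relative to DMSO as baseline.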

[19] = read-out: Macrophage colony-stimulating factor (MCSF), CSF1 (gene 1435); assay: BSK_hDFCGF_MCSF: BioMAP Diversity Plus: hDFCGF Assay for Macrophage colony-stimulating factor (MCSF) Biomarker Activity (AID 2283060); settings: primary human foreskin fibroblasts; actives raise or lower the signal
In short: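 ELISA read-out of M-CSF in human dermal foreskin fibroblast cultures, 24 h after chemical dosing; gain or loss of signal fitted bidirectionally relative to DMSO baseline.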

[20] = read-out: Tissue plasminogen activator (tPA), PLAT (gene 5327); assay: BSK_BE3C_tPA: BioMAP Diversity Plus: BE3C Assay for Tissue plasminogen activator (tPA) Biomarker Activity (AID 2283041); settings: primary human bronchial epithelial cells; actives raise or lower the signal;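 note: tPA level quantified by ELISA one day after compound addition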
In short: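 Primary human bronchial epithelial cells in the BE3C system, exposed to compound for 24 h. tPA was quantified by ELISA; DMSO served as baseline, with gain or loss of signal fitted. Cytotoxicity checked in parallel cultures by SRB total-protein staining.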

Measured: AC50

Cc1ccc(N=Nc2c(O)ccc3ccccc23)c(C)c1
active: [10] 8.07 µM | [12] 10 µM | [15] 6.8 µM | [19] 10 µM
not listed: [20]
inactive: all other assays above

OCC(F)(F)C(F)(F)C(F)(F)C(F)(F)C(F)(F)C(F)(F)C(F)(F)C(F)(F)C(F)(F)C(F)(F)C(F)(F)F
active: [15] 58 nM and 74.1 nM
inactive: all other assays above

Oc1c(Cl)cc(Cl)cc1Sc1cc(Cl)cc(Cl)c1O
inactive: [1] | [4] | [5] | [8] | [11] | [16]
active: [2] 9.1 µM and 7.2 µM | [3] 12.6 µM and 11.8 µM | [6] 15.8 µM and 12.1 µM | [7] 20.2 µM and 26.6 µM | [8] 20 µM | [9] 17.1 µM | [10] 12.8 µM and 12.6 µM | [12] 1.66 µM and 1.94 µM | [13] 20 µM and 18.3 µM | [14] 20 µM and 12.7 µM | [15] 1.39 µM and 455 nM | [16] 0.236 µM | [17] 4.43 µM and 4.46 µM | [18] 1.08 µM and 148 nM | [19] 1.46 µM and 1.59 µM

O=C(CC(=O)C(F)(F)C(F)(F)C(F)(F)F)c1cccs1
inactive: [1] | [10] | [11] | [12] | [15] | [16] | [17] | [19]
active: [2] 47.3 µM and 50.5 µM | [3] 45.2 µM and 48.9 µM | [4] 40.2 µM and 32.8 µM | [5] 45.5 µM and 45.9 µM | [6] 30 µM and 24.6 µM | [7] 42 µM and 50.2 µM | [8] 41.2 µM and 43.4 µM | [9] 45.6 µM and 44.6 µM | [10] 54.4 µM | [13] 51.8 µM and 50.9 µM | [14] 40.6 µM and 38.2 µM | [18] 4.23 µM and 4.92 µM

CCCCCCCCCCCCCCCCCC[N+](C)(C)Cc1ccccc1
inactive: [20] | [16]
active: [1] 12.6 µM | [2] 3.45 µM | [3] 5.5 µM | [4] 6.53 µM | [5] 5.29 µM | [6] 2.74 µM | [7] 15.4 µM | [8] 2.72 µM | [9] 2.75 µM | [10] 2.56 µM | [11] 0.296 µM | [12] 0.795 µM | [13] 2.77 µM | [14] 10 µM | [15] 0.355 µM | [17] 2.52 µM | [19] 0.721 µM

COc1cc(OC)nc(NC(=O)NS(=O)(=O)Nc2ccccc2C(=O)N(C)C)n1
active: [1] 0.0224 µM
not listed: [18] | [20]
inactive: all other assays above

Oc1cc2ccccc2cc1O
active: [15] 20 µM
not listed: [18] | [20]
inactive: all other assays above

CCCCCCCCCCCC
active: [12] 8.64 µM and 6.71 µM | [15] 9.2 µM and 5.67 µM | [17] 12.9 µM and 14.6 µM | [19] 9.32 µM and 10.2 µM
not listed: [18] | [20]
inactive: all other assays above

CC1=NN(c2ccccc2)C(=O)C1
active: [10] 9.62 µM
not listed: [18] | [20]
inactive: all other assays above

CC[N+](CC)(CC)Cc1ccccc1
not listed: [20]
inactive: all other assays above

Cc1ccc(C(=O)c2ccccc2)cc1
active: [1] 0.0224 µM | [2] 3.97 µM | [12] 33.1 µM | [15] 33.8 µM | [19] 29.3 µM
not listed: [18] | [20]
inactive: all other assays above

CCCCC(CC)C(=O)O (stereo unspecified)
not listed: [18] | [20]
inactive: all other assays above
